Measurements taken from ChEMBL document CHEMBL4888484, “Replenishing the malaria drug discovery pipeline: Screening and hit evaluation of the MMV Hit Generation Library 1 (HGL1) against asexual blood stage Plasmodium falciparum ,using a nano luciferase reporter read-out” (2022).
Out of some 150,000 compounds screened, about 540 (0.36%) showed an effect of 50% or more. The entries come from a sample that favours strong results as a whole.

What follows are compounds tested on Plasmodium falciparum (assay: Primary screen in NF54 nanoGlo assay, in single point, at 2uM, 72h; a lower Z score goes with more inhibition). Details: timepoint 72 hour.
Type: functional, Erythrocyte
With N#CCc1ncc(CCN2C(=O)c3ccccc3C2=O)s1 the “% Inhibition” value was 51% and the Z score was -6.59. In the case of CC(=O)c1cccc(NC(=O)N2CCC3(CCC3)C2)c1, the “% Inhibition” value is reported as -6% and the Z score is reported as 1.19. O=C(CN1CCC(O)CC1)N1CCC(c2ccccc2)=N1 was tested, and the “% Inhibition” value was -5% and the Z score was 1.01. CNC(=O)c1cc(S(=O)(=O)N2CC=CC2)cn1C was tested, and the “% Inhibition” value was -4% and the Z score was 0.78. In the case of Cc1nn(C)c(Cl)c1NC(=O)OCc1ccc(F)cc1, the “% Inhibition” value is reported as 54% and the Z score is reported as -1.24. CN(Cc1cc(-c2ccccc2)n[nH]1)c1cc(C2CC(O)C2)nc(N)n1 (centres undefined) was tested, and the “% Inhibition” value was 7% and the Z score was -1.1. With COc1ccc(CCNC(=O)c2cnn3c4c(cnc23)C[C@@H](C)CC4)cc1OC the “% Inhibition” value was 61% and the Z score was -4.54. For COc1ccccc1C(C)(C)c1noc([C@@]2(C)CCNC(=O)C2)n1, the “% Inhibition” value was -3% and the Z score was 0.4. In the case of CCn1c(CN[C@H](c2ccccc2)c2cccs2)nc2cc(S(=O)(=O)N3CCCCC3)ccc21, the “% Inhibition” value is reported as 14% and the Z score is reported as -1.61. With CCOC(=O)c1cc2n(n1)C[C@@](C)(C(=O)NCCC(C)C)N(c1ccc(C)c(C)c1)C2=O the “% Inhibition” value was -6% and the Z score was 0.75. For COCCN1C(=O)c2ccc(C(=O)NCc3ccncc3)cc2C1=O, the “% Inhibition” value was -3% and the Z score was 0.39. For CC1(C)NC(=O)N(CC(=O)N2CCC[C@H]2c2ccc3c(c2)OCCCO3)C1=O, the “% Inhibition” value was -13% and the Z score was 1.7. CCOc1cccc(CN2CCC(C)(c3noc(C4CCOCC4)n3)CC2)c1 was tested, and the “% Inhibition” value was -13% and the Z score was 1.51. In the case of CN(Cc1cnc2ccccc2c1)c1cnn(C)c1, the “% Inhibition” value is reported as 1% and the Z score is reported as -0.16. For CCC(CC)N(Cc1ccc2c(c1)OCO2)C(=O)Cc1cccnc1, the “% Inhibition” value was 23% and the Z score was -2.95. For COc1ccccc1-c1cc2nc(C)cc(N3CCN(CCO)CC3)n2n1, the “% Inhibition” value was -14% and the Z score was 1.98. In the case of CC1(C)[C@H]2CC=C(CCNc3nc(-c4ccncc4)nc4c3CNC4)[C@@H]1C2, the “% Inhibition” value is reported as 0% and the Z score is reported as -0.03. In the case of CCn1cc(-c2nc(-c3ccccc3C)no2)c(=O)c2cc(F)c(N3CCCCC3)cc21, the “% Inhibition” value is reported as 51% and the Z score is reported as -3.9. In the case of Fc1cc(Br)cnc1CN1CCC[C@H]1c1ncn[nH]1, the “% Inhibition” value is reported as 19% and the Z score is reported as -2.4. O=C([C@@H]1CCCN1C1CC1)N1CCC2(CC1)OCCc1ccccc12 was tested, and the “% Inhibition” value was -14% and the Z score was 1.46. Cc1nn(C)c2nc3c(c(N)c12)C(=O)C[C@@H](c1ccccc1)C3 was tested, and the “% Inhibition” value was -14% and the Z score was 1.9. With COc1cccc(C(=O)N(Cc2ccc(C)cc2)c2cccc(CC(=O)N[C@@H](C)c3ccccc3)c2)c1 the “% Inhibition” value was -8% and the Z score was 1.49. With Cc1ccc(CNC(=O)CCNc2c(-c3cccc(F)c3)nc3cnccn23)o1 the “% Inhibition” value was -18% and the Z score was 2.57. With CC12CN(S(=O)(=O)c3ccccc3)C3(C(=O)O)CC1CCC23C (centres undefined) the “% Inhibition” value was 6% and the Z score was -0.98. Cc1ccc(Cc2nnc(NC(=O)Cc3ccccc3Cl)o2)c(C)c1 was tested, and the “% Inhibition” value was -13% and the Z score was 1.44. For Nc1nc(N2CCN(c3ccc(F)c(Cl)c3)CC2)cc([C@H]2C[C@@H](N)C2)n1, the “% Inhibition” value was 49% and the Z score was -3.16. In the case of O=C(CC(F)(F)F)N1CCC[C@H](Oc2ncccn2)C1, the “% Inhibition” value is reported as 14% and the Z score is reported as -1.95. With Cc1c(C2=NO[C@H]3C(=O)N(c4ccc5ccccc5c4)C(=O)[C@@H]23)cnn1C the “% Inhibition” value was 50% and the Z score was -5.99. In the case of Cc1nn(C2CCCC2)c2nc(-c3cc(CN(C)C)cs3)[nH]c12, the “% Inhibition” value is reported as 69% and the Z score is reported as -9.28. In the case of OC(CN1CCOC2CCCCC21)Cn1cccn1 (centres undefined), the “% Inhibition” value is reported as -5% and the Z score is reported as 0.7. For CCc1cc(=O)[nH]c(-n2nc(C3CC3)cc2NC(=O)C2CCCCC2)n1, the “% Inhibition” value was 86% and the Z score was -14.68. With O=C(CC1CCC(F)(F)CC1)Nc1ccc2c(c1F)CCNC2 the “% Inhibition” value was -13% and the Z score was 1.83. With CC(C)c1nccn1CCC(=O)Nc1ncn(C2CCCCC2)n1 the “% Inhibition” value was 50% and the Z score was 1.4. With COC(=O)c1cn(Cc2cccnc2)cc2c(O)nnc1-2 the “% Inhibition” value was 0% and the Z score was -0.02. With Cc1nc(-c2ccnc(NCc3cnc(N(C)C)nc3)c2)n[nH]1 the “% Inhibition” value was 5% and the Z score was -0.63. With CC1(N2CCOCC2)CCN(c2ncc(C(F)(F)F)s2)CC1 the “% Inhibition” value was -5% and the Z score was 0.84. In the case of O=C1C[C@@H](c2ccccc2)N(Cc2ccncc2)CCCNCCN1, the “% Inhibition” value is reported as -9% and the Z score is reported as 1.07. With Cc1cc(C)nc(NCCC[C@H]2CCCCO2)n1 the “% Inhibition” value was 54% and the Z score was 0.94. With CC(NCC1COC(C)(C)O1)c1cc(Cl)c(N)c(Cl)c1 (centres undefined) the “% Inhibition” value was 2% and the Z score was -0.28. With CC(C)(C)OC(=O)CCc1cccnc1C(=O)O the “% Inhibition” value was -18% and the Z score was 1.85. With O=C(CN1C(=O)CCC1=O)N1CCN(S(=O)(=O)c2ccc(Br)cc2)CC1 the “% Inhibition” value was -14% and the Z score was 1.24. With Cc1ccc(Nc2nc(N)nc(CN3CCCCCCC3)n2)cc1 the “% Inhibition” value was -5% and the Z score was 0.66.
